Drawing on PubChem BioAssay (NCI), this text covers growth for 13 compounds.

Some test systems named below: SR leukemia; RPMI-8226 leukemia; OVCAR-8 ovarian; OVCAR-5 ovarian; SK-OV-3 ovarian; IGROV1 ovarian; OVCAR-3 ovarian; HS 578T breast; NCI/ADR-RES ovarian; OVCAR-4 ovarian.
Common to all, as to assay: NCI-60 one-dose screen, 48 h (100 = growth as untreated, 0 = no growth, -100 = all killed)
Common to all, as to settings: 10 µM unless noted

SMILES strings stand for the structures. About 83,000 compounds went through this panel and 20% of them were active in at least one assay; those are over-represented in the sample as a whole.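 Results are percent growth after 48 hours of single-concentration exposure. 100 means growth as in untreated cells, lower positive values show inhibition; negative values down to -100 show cell death.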 A number with no mark means an inactive call. Active and inactive are the calls of the source. How the source made its calls: active means growth percent below 10; inactive means the rest. Where a SMILES comes first, the peptide text is derived from it. The star is where a group is joined. Trt = c1ccc(C(c2ccccc2)(c2ccccc2)*)cc1; Cbz = O=C(OCc1ccccc1)*

Regarding `CCC(CC)COC(=O)c1ccc(O)c(O)c1`, the growth was 18.6% with SR leukemia; 35.1% with RPMI-8226 leukemia; 59.9% in the test with OVCAR-8 ovarian; 91.3% in the test with OVCAR-5 ovarian; 67% in the test on SK-OV-3 ovarian; 37.5% with IGROV1 ovarian. For the same compound, the growth was 78.1% in the test on OVCAR-3 ovarian, 86.8% with HS 578T breast and 57.8% in the test on NCI/ADR-RES ovarian.
As for `CC(C)(C)CC(C)(C)c1ccc(OCCSC(=N)N)cc1`, the growth is -37.7% (active) in the test with SR leukemia; 2.8% (active) in the test on RPMI-8226 leukemia; 56.2% in the test on OVCAR-8 ovarian; 79.3% with OVCAR-5 ovarian; 41.2% with OVCAR-4 ovarian; 89.6% in the test with SK-OV-3 ovarian. The growth in the test with IGROV1 ovarian was 77.1%; with OVCAR-3 ovarian it was 46.7%; in the test with HS 578T breast, 91.4%; in the test on NCI/ADR-RES ovarian it was 71.7%.
Take `COC(=O)C(CSC(c1ccccc1)(c1ccccc1)c1ccccc1)NC(=O)C(CC(N)=O)NC(=O)OCc1ccccc1` (stereo not drawn) (Cbz-Asn-Cys(Trt)-OMe; configuration not given here): the growth was -43.7% (active) in the test on SR leukemia; 2.8% (active) in the test on RPMI-8226 leukemia; 13.1% in the test on OVCAR-8 ovarian; 67% with OVCAR-5 ovarian; 39.5% in the test with OVCAR-4 ovarian; 14.2% with SK-OV-3 ovarian. Further, the growth was 48.6% with IGROV1 ovarian, -20.4% (active) in the test on HS 578T breast and 63.2% in the test on NCI/ADR-RES ovarian.
`Cc1c2ccccc2c(C)c2c1ccc1ccccc12`: the growth in the test with SR leukemia is 63.8%; in the test with RPMI-8226 leukemia it was 84.3%; in the test on OVCAR-8 ovarian, 98.8%; in the test on OVCAR-5 ovarian it was 95.6%; with OVCAR-4 ovarian, 89.9%; in the test with SK-OV-3 ovarian it was 99.4%. The growth in the test with IGROV1 ovarian is 81%; with OVCAR-3 ovarian, 105%; in the test with HS 578T breast, 98%; with NCI/ADR-RES ovarian, 106%.
For `NC(N)=N/N=C/c1ccc([N+](=O)[O-])o1`, the growth was 98.3% with SR leukemia; 78.7% in the test on RPMI-8226 leukemia; 79.7% in the test on OVCAR-8 ovarian; 123% in the test on OVCAR-5 ovarian; 82.8% in the test on OVCAR-4 ovarian; 116% in the test with SK-OV-3 ovarian. Also, the growth with IGROV1 ovarian is 98%; in the test with HS 578T breast it was 105%; in the test on NCI/ADR-RES ovarian, 99.5%.
As to `Oc1c(Cl)c2ccccc2c2ccccc12`, the growth is 99.2% with SR leukemia; 102% in the test on RPMI-8226 leukemia; 98.4% in the test on OVCAR-8 ovarian; 129% in the test on OVCAR-5 ovarian; 98.1% in the test on OVCAR-4 ovarian; 111% in the test on SK-OV-3 ovarian. Moreover, the growth in the test with IGROV1 ovarian was 117%; in the test with OVCAR-3 ovarian, 107%; in the test on NCI/ADR-RES ovarian, 67.6%.
On to `CCCCCCCCCCCCCCNCc1ccccc1`, for which the growth was 11.8% with SR leukemia; 34.5% in the test on RPMI-8226 leukemia; 87% in the test with OVCAR-8 ovarian; 105% with OVCAR-5 ovarian; 80.3% in the test on OVCAR-4 ovarian; 97.8% in the test with SK-OV-3 ovarian. In addition, the growth with IGROV1 ovarian was 97.7%; with OVCAR-3 ovarian it was 91.4%; in the test on HS 578T breast it was 95%; in the test with NCI/ADR-RES ovarian it was 79.6%.
For the compound `C=C(Cl)C(=NC(C)(C)C)Nc1ccccc1C`, the growth with SR leukemia is 1.56% (active); in the test with RPMI-8226 leukemia, 75.1%; with OVCAR-8 ovarian, 89.2%; in the test on OVCAR-5 ovarian, 114%; in the test with SK-OV-3 ovarian it was 105%; with IGROV1 ovarian, 119%. Further, the growth in the test on HS 578T breast was 96.5%; in the test with NCI/ADR-RES ovarian, 107%.
For the compound `O=C(/C=C\c1ccccc1)N1c2ccccc2CC1c1c[nH]c2ccccc12` (stereo unspecified), the growth in the test with SR leukemia was 73.5%; in the test with RPMI-8226 leukemia it was 55.9%; with OVCAR-8 ovarian it was 81%; in the test with OVCAR-4 ovarian, 62%; with SK-OV-3 ovarian it was 60.5%; with IGROV1 ovarian it was 47.3%. The figures for the growth in the test on OVCAR-3 ovarian, in the test on HS 578T breast and in the test with NCI/ADR-RES ovarian were 75%, 75.3% and 73.6%, respectively.
For `OC(CNc1ccnc2cc(Cl)ccc12)CNc1ccnc2cc(Cl)ccc12`, the growth in the test on SR leukemia is 2.51% (active); with RPMI-8226 leukemia it was 92.6%; in the test with OVCAR-8 ovarian, 52.5%; with OVCAR-5 ovarian it was 79.5%; in the test on SK-OV-3 ovarian, 113%; with IGROV1 ovarian, 87.6%. The growth was 43.6% in the test with OVCAR-3 ovarian, 89% with HS 578T breast and 106% in the test on NCI/ADR-RES ovarian.
On to `CC(C)(C)c1ccc(O)c(C2CCCCC2)c1`, for which the growth in the test on SR leukemia is 84.9%; with RPMI-8226 leukemia, 83%; with OVCAR-8 ovarian it was 96.3%; in the test on OVCAR-5 ovarian, 101%; in the test with SK-OV-3 ovarian, 109%; in the test on IGROV1 ovarian, 137%. For the same compound, the growth with NCI/ADR-RES ovarian was 117%.
Consider `c1ccc2c(c1)Nc1cc3ccccc3cc1N2`, for which the growth with SR leukemia was 29.2%; with RPMI-8226 leukemia, 18.8%; in the test with OVCAR-8 ovarian, 29.5%; with OVCAR-5 ovarian, 69.7%; in the test on SK-OV-3 ovarian, 63.6%; with IGROV1 ovarian, 50.6%. Also, the growth with HS 578T breast is 53.4%; in the test on NCI/ADR-RES ovarian it was 30.5%.
In the case of `C/C=C1\SC(=S)NC1=O`, the growth in the test with SR leukemia was 101%; with RPMI-8226 leukemia, 101%; in the test with OVCAR-8 ovarian it was 103%; in the test with OVCAR-5 ovarian, 94.9%; in the test on SK-OV-3 ovarian, 92.4%; in the test on IGROV1 ovarian, 105%. The growth in the test with OVCAR-3 ovarian is 111%; with HS 578T breast, 104%; in the test with NCI/ADR-RES ovarian it was 107%.
